The values below come from PubChem BioAssay (EPA / NIEHS).

The target of experiment [1] is zebrafish Thyroid Hormone Receptor alpha (TRa), thraa (gene 30670) (UniProt Q98867). The experiment in a line: ATG_zfTRa_XSP2: Attagene TRANS-FACTORIAL Multi-Species (XSP1) HepG2 Assay for zebrafish Thyroid Hormone Receptor alpha (TRa) (AID 2283832).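 Note: actives raise zebrafish TRa-Gal4 reporter transcript above DMSO baseline.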 In short, it runs like this: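 Chimeric zebrafish TRa-Gal4 activity read in transfected human HepG2 as GAL4-UAS reporter transcripts, 24 h post-dose, via RT-PCR with labeled primer extension and capillary electrophoresis. Medium also carries 3 nM 6-alpha-fluorotestosterone and 1.5 nM norgestrel; DMSO baseline.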
zebrafish Thyroid Hormone Receptor alpha (TRa), thraa (gene 30670), sequence (Q98867 whole entry, looked up, the tested form may be a part): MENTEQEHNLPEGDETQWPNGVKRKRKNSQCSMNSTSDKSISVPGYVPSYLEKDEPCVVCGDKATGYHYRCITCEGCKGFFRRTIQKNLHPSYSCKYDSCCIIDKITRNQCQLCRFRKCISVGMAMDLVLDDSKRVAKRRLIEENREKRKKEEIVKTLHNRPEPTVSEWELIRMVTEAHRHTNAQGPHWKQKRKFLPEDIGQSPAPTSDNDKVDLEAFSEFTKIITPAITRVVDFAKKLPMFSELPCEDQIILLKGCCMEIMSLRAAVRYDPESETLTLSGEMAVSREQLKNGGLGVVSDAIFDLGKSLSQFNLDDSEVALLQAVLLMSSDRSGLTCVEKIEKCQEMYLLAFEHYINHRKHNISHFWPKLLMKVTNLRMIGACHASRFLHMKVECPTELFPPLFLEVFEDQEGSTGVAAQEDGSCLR

Experiment [2] has as its system zebrafish Peroxisome Proliferator-activated Receptor gamma (PPARg), gene 557037. As to the kind of experiment: ATG_zfPPARg_XSP2: Attagene TRANS-FACTORIAL Multi-Species (XSP2) HepG2 Assay for zebrafish Peroxisome Proliferator-activated Receptor gamma (PPARg) (AID 2283833).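 Note: actives increase reporter signal over DMSO so AC50 reflects activation.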 In short, it runs like this:
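HepG2, transient MRTU transfection, 24 h compound; zfPPARg-GAL4 reporter mRNA by RT-PCR + capillary electrophoresis; gain-of-signal vs DMSO.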

Experiment [3] concerns turtle Thyroid Hormone Receptor, alpha (TRa), gene 101949057. As to the kind of experiment: ATG_trTRa_XSP2: Attagene TRANS-FACTORIAL Multi-Species (XSP1) HepG2 Assay for turtle Thyroid Hormone Receptor, alpha (TRa) (AID 2283834).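 Note: hits raise reporter mRNA over the DMSO baseline so AC50 marks activators.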 In short, it runs like this: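 Multiplexed TRANS reporter assay; HepG2 carrying NR-Gal4 constructs treated 24 h. mRNA of the GAL4-UAS reporter quantified via labelled RT-PCR fragments on a genetic analyzer, vs DMSO negative control.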

Experiment [4] is described as follows: ATG_M_61_XSP2: Attagene TRANS-FACTORIAL Multi-Species (XSP2) HepG2 Assay for M61 Transcription Factor (Internal Marker) (AID 2283835; active = hit-call score of the fitted dose curve at least 0.9, where 1 is the maximum; inactive = score below 0.9;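 note: reporter mRNA of an internal background marker read by RT-PCR and capillary electrophoresis; active means a rise in signal above the DMSO baseline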). The method, boiled down: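 Transient MRTU transfection of human HepG2; 24 h chemical dosing with 3 nM 6-alpha-fluorotestosterone + 1.5 nM norgestrel added for AR stimulation. RNA isolated, RT, PCR, FAM-labelled, HpaI cut, CE read. Positive direction vs DMSO.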

For experiment [5], the target named is zebrafish Thyroid Hormone Receptor beta (TRb), thrb (gene 30607) (UniProt Q9PVE4). As to the kind of experiment: ATG_zfTRb_XSP2: Attagene TRANS-FACTORIAL Multi-Species (XSP1) HepG2 Assay for zebrafish Thyroid Hormone Receptor beta (TRb) (AID 2283836). The method, boiled down: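 Reporter transcripts measured by RT-PCR, 6-FAM labelling, HpaI digestion and capillary electrophoresis after 24 h chemical exposure. Human HepG2 cells carry an exogenous zebrafish TRb-GAL4 chimera; medium included 3 nM 6-alpha-fluorotestosterone plus 1.5 nM norgestrel.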
zebrafish Thyroid Hormone Receptor beta (TRb), thrb (gene 30607), sequence (Q9PVE4 whole entry, looked up, the tested form may be a part): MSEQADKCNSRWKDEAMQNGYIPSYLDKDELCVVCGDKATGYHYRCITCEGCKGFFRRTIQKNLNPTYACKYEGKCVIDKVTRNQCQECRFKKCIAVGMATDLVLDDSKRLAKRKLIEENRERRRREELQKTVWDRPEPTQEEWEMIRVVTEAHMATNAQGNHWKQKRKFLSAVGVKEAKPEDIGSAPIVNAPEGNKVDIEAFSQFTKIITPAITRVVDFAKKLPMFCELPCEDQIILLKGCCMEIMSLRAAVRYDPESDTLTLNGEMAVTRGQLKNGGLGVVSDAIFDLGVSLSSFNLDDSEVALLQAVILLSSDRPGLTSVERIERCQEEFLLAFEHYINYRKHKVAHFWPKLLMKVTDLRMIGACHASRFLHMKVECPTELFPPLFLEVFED

The target in experiment [6] is frog Thyroid hormone Receptor alpha (TRa), thra-a (gene 397942) (UniProt P15204). The experiment in a line: ATG_frTRa_XSP2: Attagene TRANS-FACTORIAL Multi-Species (XSP2) HepG2 Assay for frog Thyroid hormone Receptor alpha (TRa) (AID 2283839).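 For AC50: AC50 reflects induction of frog TRa-driven reporter mRNA above DMSO baseline.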 In short, it runs like this:
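Chimeric frog TRα-GAL4 activity in human liver cells measures reporter transcript induction 24 h post-dose. Detection uses RT-PCR, HpaI-digested labelled products and fluorescence capillary electrophoresis; DMSO serves as negative control.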

In experiment [7] the test system is Sodium/Iodide Symporter (NIS), SLC5A5 (gene 6528). As to the kind of experiment: CPHEA_Stoker_NIS_Inhibition_RAIU: CPHEA's Radioactive Iodide Uptake (RAIU) Assay for Sodium/Iodide Symporter (NIS) Inhibition, Stoker and Laws Labs (AID 2283841). In short, it runs like this: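 hNIS-HEK293T-EPA cells incubated 2 h at room temperature with compound (0.001–100 uM, 0.5% DMSO) and 329 pM final 125I in HBSS/10 mM HEPES, pH 7.4. Intracellular 125I counted; normalised to DMSO maximal uptake, triplicate, three biological replicates.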

The nature of experiment [8]: CPHEA_Stoker_NIS_Cytotoxicity: Cytotoxicity Assessment for CPHEA's Radioactive Iodide Uptake (RAIU) Assay for Sodium/Iodide Symporter (NIS) Inhibition, Stoker and Laws Labs (AID 2283897).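 For AC50: active means loss of ATP signal versus DMSO meaning cytotoxicity.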 The method, boiled down: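 hNIS-HEK293T-EPA cells, human NIS expressed in HEK293T, treated 2 h with chemicals (0.001–100 uM, 0.5% final DMSO). ATP content read by CellTiter-Glo luminescence; loss of signal analysed relative to DMSO.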

Experiment [9] has as its target human Thyroid hormone Receptor beta (TRb), THRB (gene 7068) (UniProt P10828). The experiment in a line: ATG_hTRb_XSP2: Attagene TRANS-FACTORIAL Multi-Species (XSP2) HepG2 Assay for human Thyroid hormone Receptor beta (TRb) (AID 2283840).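 Note: actives raise reporter mRNA so potency reflects agonist-like gain of signal.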 In short, it runs like this:
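Gain-of-signal reporter transcription, referenced to DMSO, was measured in transiently transfected HepG2 after 24 h exposure; labeled RT-PCR products were resolved by capillary electrophoresis. Assay medium included 3 nM 6-alpha-fluorotestosterone and 1.5 nM norgestrel.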

Experiment [10] can be described thus: CEETOX_H295R_11DCORT_noMTC: CeeTox H295R High-throughput Steroidogenesis Assay for 11-Deoxycortisol (11DCORT), maximum tolerated concentration (MTC) filtered results only (AID 2283911; active = hit-call score of the fitted dose curve at least 0.9, where 1 is the maximum; inactive = score below 0.9). To be noted: actives raise or lower the signal. The method, boiled down:
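Forskolin-primed (10 uM, 48 h) H295R adrenal cells are dosed for 48 h at 0.1% DMSO; medium 11-deoxycortisol is quantified by LC-MS/MS against a 7-point standard curve, with activity fitted in both directions versus DMSO.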

Experiment [11] in a line: CEETOX_H295R_OHPREG_noMTC: CeeTox H295R High-throughput Steroidogenesis Assay for OH-Pregnenolone (OHPREG), maximum tolerated concentration (MTC) filtered results only (AID 2283912; active = hit-call score of the fitted dose curve at least 0.9, where 1 is the maximum; inactive = score below 0.9). To be noted: actives raise or lower the signal. In short, it runs like this:
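H295R; 10 uM forskolin 48 h pre-stim; test cpd in DMSO (0.1% final) 48 h; media MTBE-extracted, HPLC-MS/MS for OH-pregnenolone; bidirectional fit vs DMSO; no MTC (MTT) filtering.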

Experiment [12] is described as follows: CEETOX_H295R_OHPROG_noMTC: CeeTox H295R High-throughput Steroidogenesis Assay for OH-Progesterone (OHPROG), maximum tolerated concentration (MTC) filtered results only (AID 2283914; active = hit-call score of the fitted dose curve at least 0.9, where 1 is the maximum; inactive = score below 0.9). To be noted: actives raise or lower the signal. In short, it runs like this:
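Medium hormone measured by reverse-phase C18 HPLC with positive electrospray MS/MS after MTBE liquid-liquid extraction. Cells had 48 h forskolin (10 uM) prestimulation, then 48 h chemical dosing. Gain or loss of signal fitted relative to DMSO baseline.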

Experiment [13] can be described thus: CEETOX_H295R_CORTISOL_noMTC: CeeTox H295R High-throughput Steroidogenesis Assay for Cortisol, maximum tolerated concentration (MTC) filtered results only (AID 2283916; active = hit-call score of the fitted dose curve at least 0.9, where 1 is the maximum; inactive = score below 0.9). To be noted: actives raise or lower the signal. In short, it runs like this: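 H295R human adrenal cells prestimulated 48 h with 10 uM forskolin, then exposed 48 h to chemical in 0.1% DMSO; cortisol in medium quantified by HPLC-MS/MS; bidirectional fit vs DMSO baseline, concentrations not MTT-filtered for MTC.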

Experiment [14] is described as follows: CEETOX_H295R_CORTIC_noMTC: CeeTox H295R High-throughput Steroidogenesis Assay for Corticosterone (CORTIC), maximum tolerated concentration (MTC) filtered results only (AID 2283917; active = hit-call score of the fitted dose curve at least 0.9, where 1 is the maximum; inactive = score below 0.9). As to conditions: actives raise or lower the signal. The method, boiled down: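 Corticosterone secreted into the medium was measured by reverse-phase C18 HPLC with tandem MS after MTBE extraction. Cells (H295R) had 48 h forskolin (10 uM) stimulation before 48 h chemical exposure; gain or loss of signal was fitted relative to DMSO.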

A short description of experiment [15]: CEETOX_H295R_DOC_noMTC: CeeTox H295R High-throughput Steroidogenesis Assay for DOC, maximum tolerated concentration (MTC) filtered results only (AID 2283918; active = hit-call score of the fitted dose curve at least 0.9, where 1 is the maximum; inactive = score below 0.9). As to conditions: actives raise or lower the signal. In short, it runs like this: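 H295R cells prestimulated 48 h with 10 uM forskolin, then exposed 48 h to chemical in 0.1% DMSO. 11-Deoxycorticosterone in medium measured by MTBE extraction and HPLC-MS/MS; bidirectional fit vs DMSO, no MTC filter.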

A short description of experiment [16]: CEETOX_H295R_ESTRADIOL_noMTC: CeeTox H295R High-throughput Steroidogenesis Assay for Estradiol, maximum tolerated concentration (MTC) filtered results only (AID 2283919; active = hit-call score of the fitted dose curve at least 0.9, where 1 is the maximum; inactive = score below 0.9). To be noted: actives raise or lower the signal. In short, it runs like this:
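Readout: dansyl-derivatized estradiol quantified by LC-MS/MS in medium from H295R cells dosed 48 h (0.1% DMSO) following 48 h forskolin (10 uM) prestimulation. Gain or loss of signal fitted against DMSO; no MTC filtering applied.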

Experiment [17] is described as follows: CEETOX_H295R_PROG_noMTC: CeeTox H295R High-throughput Steroidogenesis Assay for Progesterone (PROG), maximum tolerated concentration (MTC) filtered results only (AID 2283920; active = hit-call score of the fitted dose curve at least 0.9, where 1 is the maximum; inactive = score below 0.9). To be noted: actives raise or lower the signal. The method, boiled down: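 Readout: medium progesterone by MTBE extraction, reverse-phase C18 HPLC, ESI-positive MS/MS. Human H295R cells, 10 uM forskolin pretreatment 48 h, chemical 48 h in 0.1% DMSO. Gain or loss fitted against DMSO baseline.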

Experiment [18] can be described thus: CEETOX_H295R_ESTRONE_noMTC: CeeTox H295R High-throughput Steroidogenesis Assay for Estrone, maximum tolerated concentration (MTC) filtered results only (AID 2283921; active = hit-call score of the fitted dose curve at least 0.9, where 1 is the maximum; inactive = score below 0.9). As to conditions: actives raise or lower the signal. In short, it runs like this:
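Estrone in spent medium, quantified by tandem MS following dansyl chloride derivatization, after 48 h chemical exposure (0.1% DMSO) of forskolin-prestimulated (10 uM, 48 h) H295R cells; concentrations not MTC-filtered, bidirectional fit against DMSO.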

The target of experiment [19] is human Thyroid hormone Receptor alpha (TRa), THRA (gene 7067) (UniProt P10827). The experiment in a line: ATG_hTRa_XSP2: Attagene TRANS-FACTORIAL Multi-Species (XSP2) HepG2 Assay for human Thyroid hormone Receptor alpha (TRa) (AID 2283838). The method, boiled down: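 Reporter transcripts were read by RT-PCR with fluorescent primer extension, HpaI digestion and capillary electrophoresis. These came from HepG2 cells carrying multiplexed TRa-Gal4 TRANS constructs, harvested 24 hours after dosing. The medium also held 6-alpha-fluorotestosterone (3 nM) and norgestrel (1.5 nM), and increases were fitted against DMSO.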
human Thyroid hormone Receptor alpha (TRa), THRA (gene 7067), sequence (P10827 whole entry, looked up, the tested form may be a part): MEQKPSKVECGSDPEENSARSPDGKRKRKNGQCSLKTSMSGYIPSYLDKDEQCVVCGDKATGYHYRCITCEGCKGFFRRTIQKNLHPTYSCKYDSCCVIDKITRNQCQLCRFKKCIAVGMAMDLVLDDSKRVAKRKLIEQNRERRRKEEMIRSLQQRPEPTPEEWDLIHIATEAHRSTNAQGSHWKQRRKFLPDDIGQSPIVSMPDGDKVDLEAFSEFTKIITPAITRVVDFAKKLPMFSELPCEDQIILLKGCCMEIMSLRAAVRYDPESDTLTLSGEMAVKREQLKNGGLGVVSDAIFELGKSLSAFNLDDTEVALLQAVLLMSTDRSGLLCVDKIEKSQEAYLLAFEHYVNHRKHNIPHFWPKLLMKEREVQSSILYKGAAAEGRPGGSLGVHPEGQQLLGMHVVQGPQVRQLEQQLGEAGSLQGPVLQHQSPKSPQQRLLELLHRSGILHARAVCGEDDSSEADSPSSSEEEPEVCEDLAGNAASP

Where “and” joins values, the source holds several entries; their conditions need not be identical. Identical values can stand only once. Inconclusive results are not listed. Where a structure was tested more than once in an assay, its records may differ in their call. Calls of active or inactive are those of the source. Rule for the calls, unless noted: active = hit-call score of the fitted dose curve at least 0.9, where 1 is the maximum; inconclusive = response in the unintended direction; inactive = score below 0.9.

human Thyroid hormone Receptor beta (TRb), THRB (gene 7068), sequence (P10828 whole entry, looked up): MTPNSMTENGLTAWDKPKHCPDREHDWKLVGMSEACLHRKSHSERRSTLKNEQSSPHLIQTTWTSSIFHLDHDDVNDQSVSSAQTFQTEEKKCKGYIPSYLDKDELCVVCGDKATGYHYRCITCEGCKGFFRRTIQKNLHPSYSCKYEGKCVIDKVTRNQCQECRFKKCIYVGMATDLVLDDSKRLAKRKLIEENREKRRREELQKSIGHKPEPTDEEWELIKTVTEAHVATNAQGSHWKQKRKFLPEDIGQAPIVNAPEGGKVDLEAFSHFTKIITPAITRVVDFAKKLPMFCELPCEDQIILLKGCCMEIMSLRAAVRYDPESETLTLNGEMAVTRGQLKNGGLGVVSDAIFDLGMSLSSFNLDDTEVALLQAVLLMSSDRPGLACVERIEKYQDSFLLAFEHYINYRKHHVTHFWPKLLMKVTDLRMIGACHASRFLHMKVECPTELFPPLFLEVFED
frog Thyroid hormone Receptor alpha (TRa), thra-a (gene 397942), sequence (P15204 whole entry, looked up, the tested form may be a part): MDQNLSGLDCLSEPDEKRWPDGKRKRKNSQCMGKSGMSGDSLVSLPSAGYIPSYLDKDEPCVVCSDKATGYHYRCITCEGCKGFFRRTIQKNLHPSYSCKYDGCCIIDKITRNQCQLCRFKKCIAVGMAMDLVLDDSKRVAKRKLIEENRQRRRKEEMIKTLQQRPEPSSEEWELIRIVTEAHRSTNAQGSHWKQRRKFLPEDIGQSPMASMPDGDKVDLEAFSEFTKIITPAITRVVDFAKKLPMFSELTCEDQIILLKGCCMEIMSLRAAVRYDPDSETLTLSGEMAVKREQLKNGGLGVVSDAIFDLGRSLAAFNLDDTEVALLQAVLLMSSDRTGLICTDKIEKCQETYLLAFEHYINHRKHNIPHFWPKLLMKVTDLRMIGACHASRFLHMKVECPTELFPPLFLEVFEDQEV

The term AC50 denotes the concentration at which the activity in the assay is half-maximal. Turning to `CC(C)(C)c1ccc(CSc2cnn(C(C)(C)C)c(=O)c2Cl)cc1`, the molecule was called inactive in [1], in experiment [2], in experiment [4], in experiment [5], in experiment [7] and in [8]. The AC50 in [3] is 0.0534 µM (active); in experiment [6] it was 0.0151 µM (active).

Turning to `CCCN(CCC)c1c([N+](=O)[O-])cc(S(N)(=O)=O)cc1[N+](=O)[O-]`, in experiment [1], the AC50 was 51.1 µM (active). Moreover, the molecule was called inactive in experiment [2], in [4], in experiment [5], in [9], in [7] and in experiment [8].

For the molecule `C=CCC1=C(C)C(OC(=O)C2C(C=C(C)C)C2(C)C)CC1=O` (configuration not stated), in experiment [7], the AC50 is 34 µM (active) and 50 µM (active); the outcome was inactive. Moreover, in [8], the half-maximal activity concentration (AC50) is 1.04 µM (active) and 50 µM (active); the outcome was inactive.

In the case of `OC(c1ccc(Cl)cc1)(c1cncnc1)c1ccccc1Cl` (configuration not stated), the call in experiment [1], in experiment [3], in experiment [4], in experiment [5], in [7] and in [8] was inactive. Also, the AC50 in experiment [2] was 45.8 µM (active); in experiment [10], 36.7 µM (active); in experiment [11], 1.29 µM (active); in experiment [12], 31.1 µM (active); in [13], 2.57 µM (active); in experiment [14] it was 0.203 µM (active). Further, the AC50 in [15] was 11.4 µM (active); in [16], 9.94 µM (active); in experiment [17], 2.67 µM (active); in experiment [18], 13.9 µM (active).

For `C=CC1(C)OC(=O)N(c2cc(Cl)cc(Cl)c2)C1=O` (configuration not stated), the AC50 in [1] is 25.6 µM (active); in [19] it was 100 µM (active). Further, the molecule was called inactive in experiment [2], in [3], in experiment [4], in experiment [5], in [6] and in experiment [9]. The outcome in experiment [7] and in experiment [8] was inactive.

For `CCOc1cc(Oc2ccc(C(F)(F)F)cc2Cl)ccc1[N+](=O)[O-]`, in [7], the AC50 was 22.1 µM (active).

`CN(C)C(=S)SSC(=S)N(C)C`: the outcome in [7] and in [8] was inactive.

Regarding `O=C(Nc1ccccc1)Nc1ccnc(Cl)c1`, the AC50 in [7] was 50 µM (active); in experiment [8], 40.1 µM (active).

`Cc1c(F)c(F)c(COC(=O)C2C(/C=C(\Cl)C(F)(F)F)C2(C)C)c(F)c1F` (configuration not stated): the result in experiment [7] and in [8] was inactive.
